PubChem BioAssay (EPA / NIEHS)
Results filed as inconclusive are left out. More than one record can exist for a structure, and the calls need not agree. Active and inactive are the calls of the source. How the source made its calls, unless noted: active means hit-call score of the fitted dose curve at least 0.9, where 1 is the maximum; inactive means score below 0.9.

Read-out: HMG-CoA synthase (HMGCS2), HMGCS2 (gene 3158)
Assay: CLD_HMGCS2_48hr: CellzDirect (CLD) Gene Expression Assay for HMG-CoA synthase (HMGCS2) at 48 hours (AID 2283711; active means hit-call score of the fitted dose curve at least 0.9, where 1 is the maximum)
How it was run: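 mRNA induction read by qNPA chemiluminescence, 48 h after dosing. Cultured primary human liver cells (two donor preparations) received fresh compound daily over two days against 0.2% DMSO vehicle; morphology-based cytotoxicity noted alongside.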

SMILES | outcome | AC50
Cc1ccn2nc(S(=O)(=O)Nc3c(F)cccc3F)nc2n1 | inactive | 
CCCCSP(=O)(SCCCC)SCCCC | inactive | 
CC(=NC#N)N(C)Cc1ccc(Cl)nc1 | inactive | 
COc1cc(OC)nc(Sc2cccc(Cl)c2C(=O)O)n1 | inactive | 
C#CC(C)(C)NC(=O)c1cc(Cl)cc(Cl)c1 |  | 0.0094 µM (active)
O=C(O)c1cc(Oc2ccc(C(F)(F)F)cc2Cl)ccc1[N+](=O)[O-] |  | 0.026 µM (active)
CC(COc1ccc(Oc2ccccc2)cc1)Oc1ccccn1 (centres undefined) | inactive | 
CCCCN(CC)c1c([N+](=O)[O-])cc(C(F)(F)F)cc1[N+](=O)[O-] | inactive | 
CN1COCN(Cc2cnc(Cl)s2)C1=N[N+](=O)[O-] | inactive | 
CCCSP(=O)(OCC)Oc1ccc(Br)cc1Cl (centres undefined) | inactive | 
CCCCOC(=O)[C@@H](C)Oc1ccc(Oc2ccc(C#N)cc2F)cc1 | inactive | 
C[N+]1(C)CCCCC1 | inactive | 
CCNc1nc(Cl)nc(NC(C)(C)C#N)n1 | inactive | 
C=C(C)[C@H]1Cc2c(ccc3c2O[C@@H]2COc4cc(OC)c(OC)cc4[C@@H]2C3=O)O1 | inactive | 
CCCOc1nn(C(=O)NS(=O)(=O)c2ccccc2C(=O)OC)c(=O)n1C | inactive | 
CC(C1CC1)C(O)(Cn1cncn1)c1ccc(Cl)cc1 (centres undefined) | inactive | 
CCOP(=S)(OCC)Oc1ccc2c(C)c(Cl)c(=O)oc2c1 |  | 0.0125 µM (active)
COP(=O)(NC(C)=O)SC (centres undefined) | inactive | 
CN(C)[C@@H]1C(=O)C(C(N)=O)=C(O)[C@@]2(O)C(=O)C3=C(O)c4c(O)cccc4[C@@](C)(O)[C@H]3[C@H](O)[C@@H]12 |  | 0.164 µM (active)

Test system: not listed separately
Assay: STM_H9_OrnithineISnorm_perc: Stemina devTOX quickPredict H9 human embryonic stem cell (hESC)-based Assay for Ornithine (ORN) Metabolite Biomarker, Normalized (AID 2283712);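 further: ornithine released into spent medium during last day measured by mass spectrometry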
How it was run: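 Ornithine in spent medium from the last 24 h of a 72 h exposure, deproteinised and quantified by UPLC-HRMS against an isotope-labelled internal standard, expressed relative to 0.1% DMSO. Pluripotent H9 cells; compound refreshed every 24 h.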

SMILES | AC50 | outcome
O=[N+]([O-])c1cc(C(F)(F)F)c(Cl)c([N+](=O)[O-])c1Nc1ncc(C(F)(F)F)cc1Cl | 15.5 µM (active) | 
Cc1ccn2nc(S(=O)(=O)Nc3c(F)cccc3F)nc2n1 |  | inactive
CC(COc1ccc(Oc2ccccc2)cc1)Oc1ccccn1 (centres undefined) | 70.3 µM (active) | 
CC(C)[C@H](C(=O)O[C@H](C#N)c1cccc(Oc2ccccc2)c1)c1ccc(Cl)cc1 | 50 µM (active) | 
CCOP(=S)(OCC)SCCSCC | 72.2 µM (active) | 
CCCCOC(=O)[C@@H](C)Oc1ccc(Oc2ccc(C#N)cc2F)cc1 | 85.7 µM (active) | 
C[N+]1(C)CCCCC1 |  | inactive
CCNc1nc(Cl)nc(NC(C)(C)C#N)n1 |  | inactive
C=C(C)[C@H]1Cc2c(ccc3c2O[C@@H]2COc4cc(OC)c(OC)cc4[C@@H]2C3=O)O1 | 0.347 µM (active) | 
CC(C1CC1)C(O)(Cn1cncn1)c1ccc(Cl)cc1 (centres undefined) | 50 µM (active) | 
CCOP(=S)(OCC)Oc1ccc2c(C)c(Cl)c(=O)oc2c1 | 50 µM (active) | 
FC(F)C(F)(F)OCC(Cn1cncn1)c1ccc(Cl)cc1Cl (centres undefined) |  | inactive
Cc1nn(-c2cc(NS(C)(=O)=O)c(Cl)cc2Cl)c(=O)n1C(F)F | 0.114 µM (active) | 
CN(C)[C@@H]1C(=O)C(C(N)=O)=C(O)[C@@]2(O)C(=O)C3=C(O)c4c(O)cccc4[C@@](C)(O)[C@H]3[C@H](O)[C@@H]12 | 50 µM (active) | inactive

Test system: not listed separately
Assay: STM_H9_CystineISnorm_perc: Stemina devTOX quickPredict H9 human embryonic stem cell (hESC)-based Assay for Cystine (CYSS) Metabolite Biomarker, Normalized (AID 2283713)
How it was run: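 Cystine in spent media from the last 24 h of a 72 h H9 hESC exposure (daily re-dosing), measured by UPLC-HRMS. Values normalized to isotopic internal standard, then to 0.1% DMSO; viability via CellTiter-Fluor.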

SMILES | AC50 | outcome
CSC1=N[C@@](C)(c2ccccc2)C(=O)N1Nc1ccccc1 | 30.1 µM (active) | 
O=[N+]([O-])c1cc(C(F)(F)F)c(Cl)c([N+](=O)[O-])c1Nc1ncc(C(F)(F)F)cc1Cl | 16.4 µM (active) | 
Cc1ccn2nc(S(=O)(=O)Nc3c(F)cccc3F)nc2n1 |  | inactive
CC(COc1ccc(Oc2ccccc2)cc1)Oc1ccccn1 (centres undefined) | 0.0124 µM (active) | 
CC(C)[C@H](C(=O)O[C@H](C#N)c1cccc(Oc2ccccc2)c1)c1ccc(Cl)cc1 | 80.5 µM (active) | 
CCOP(=S)(OCC)SCCSCC | 31.1 µM (active) | 
CCCCOC(=O)[C@@H](C)Oc1ccc(Oc2ccc(C#N)cc2F)cc1 | 77.7 µM (active) | 
C[N+]1(C)CCCCC1 |  | inactive
CCNc1nc(Cl)nc(NC(C)(C)C#N)n1 |  | inactive
C=C(C)[C@H]1Cc2c(ccc3c2O[C@@H]2COc4cc(OC)c(OC)cc4[C@@H]2C3=O)O1 | 0.279 µM (active) | 
CC(C1CC1)C(O)(Cn1cncn1)c1ccc(Cl)cc1 (centres undefined) | 83 µM (active) | 
CCOP(=S)(OCC)Oc1ccc2c(C)c(Cl)c(=O)oc2c1 |  | inactive
FC(F)C(F)(F)OCC(Cn1cncn1)c1ccc(Cl)cc1Cl (centres undefined) |  | inactive
Cc1nn(-c2cc(NS(C)(=O)=O)c(Cl)cc2Cl)c(=O)n1C(F)F |  | inactive
CN(C)[C@@H]1C(=O)C(C(N)=O)=C(O)[C@@]2(O)C(=O)C3=C(O)c4c(O)cccc4[C@@](C)(O)[C@H]3[C@H](O)[C@@H]12 | 11.6 µM (active) | inactive

Test system: not listed separately
Assay: STM_H9_OrnCyssISnorm_ratio: Stemina devTOX quickPredict H9 human embryonic stem cell (hESC)-based Assay for Ornithine (ORN):Cystine (CYSS) Ratio (AID 2283714; active means hit-call score of the fitted dose curve at least 0.9, where 1 is the maximum)
How it was run: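 H9 hESC, 72h, q24h re-dose; last-day media → acetonitrile deproteinization → UPLC-HRMS. ORN:CYSS ratio from isotope-normalized EIC areas, vs 0.1% DMSO; MTX references on each plate.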

SMILES | AC50 | outcome
CSC1=N[C@@](C)(c2ccccc2)C(=O)N1Nc1ccccc1 | 29.9 µM (active) | 
O=[N+]([O-])c1cc(C(F)(F)F)c(Cl)c([N+](=O)[O-])c1Nc1ncc(C(F)(F)F)cc1Cl | 15.2 µM (active) | 
CC(C)[C@H](C(=O)O[C@H](C#N)c1cccc(Oc2ccccc2)c1)c1ccc(Cl)cc1 | 74.2 µM (active) | 
CCOP(=S)(OCC)SCCSCC | 34.3 µM (active) | 
CCCCOC(=O)[C@@H](C)Oc1ccc(Oc2ccc(C#N)cc2F)cc1 | 84.8 µM (active) | 
C=C(C)[C@H]1Cc2c(ccc3c2O[C@@H]2COc4cc(OC)c(OC)cc4[C@@H]2C3=O)O1 | 0.333 µM (active) | 
CC(C1CC1)C(O)(Cn1cncn1)c1ccc(Cl)cc1 (centres undefined) | 77.4 µM (active) | 
CCOP(=S)(OCC)Oc1ccc2c(C)c(Cl)c(=O)oc2c1 |  | inactive
CN(C)[C@@H]1C(=O)C(C(N)=O)=C(O)[C@@]2(O)C(=O)C3=C(O)c4c(O)cccc4[C@@](C)(O)[C@H]3[C@H](O)[C@@H]12 |  | inactive
